Compound activity from PubChem.
HepG2 tox = HepG2 cytotoxicity, counter-screen for TGF-b inhibitors; HepG2 CAGA-GFP viability, ATP luminescence, 18 h; Potency, µM (top dose mostly 46.1 µM), for inactives: top-dose activity change, negative = cytotoxicity, usual class: cytotoxic; hit rate 0.76% among 410,000; AID 588856; note: potency is the fitted concentration of half-maximal effect
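CellTiter-Glo luminescence gave cytotoxicity after 18 hours at 37 degrees C. The cells were HepG2 CAGA-GFP in 1% FBS DMEM, stimulated with 500 pg/mL TGF-beta after compound addition. %Activity was normalised to no-cell wells (complete cell-killing) and DMSO (no toxicity), and curves were fitted and classified.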
TDP1 block = inhibitors of human tyrosyl-DNA phosphodiesterase TDP1; Q9NUW8; recombinant TDP1, AlphaScreen DNA substrate cleavage; Potency, µM (doses to about 130 µM), for inactives: at the highest dose activity change, negative = inhibition, actives largely listed as inhibitors; hit rate 0.28% among 350,000; AID 485290; note: potency is the fitted concentration of half-maximal effect; % is set by controls: 0 for no effect and ±100 for the full control effect; nearly all actives have a fitted effect of over 40% in size
Target sequence (Q9NUW8 whole entry, looked up): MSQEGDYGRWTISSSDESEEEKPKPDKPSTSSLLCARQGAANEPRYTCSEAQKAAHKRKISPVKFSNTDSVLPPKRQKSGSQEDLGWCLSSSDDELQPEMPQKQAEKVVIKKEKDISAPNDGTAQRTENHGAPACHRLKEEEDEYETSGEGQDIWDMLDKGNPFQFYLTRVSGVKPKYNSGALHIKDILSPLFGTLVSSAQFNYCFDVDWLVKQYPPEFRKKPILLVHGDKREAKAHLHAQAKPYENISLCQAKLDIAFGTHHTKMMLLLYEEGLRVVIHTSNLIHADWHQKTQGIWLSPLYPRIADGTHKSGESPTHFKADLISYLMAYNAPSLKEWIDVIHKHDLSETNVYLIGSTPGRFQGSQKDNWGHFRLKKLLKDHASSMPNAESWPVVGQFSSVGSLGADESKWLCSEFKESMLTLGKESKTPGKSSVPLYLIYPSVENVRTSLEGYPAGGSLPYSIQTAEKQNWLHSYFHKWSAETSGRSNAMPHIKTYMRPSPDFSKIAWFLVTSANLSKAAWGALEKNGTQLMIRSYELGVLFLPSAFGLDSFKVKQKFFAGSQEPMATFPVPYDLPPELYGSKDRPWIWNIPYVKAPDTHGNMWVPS
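Steps: enzyme plus compound, 15 min RT; add biotin/phosphotyrosine-FITC oligonucleotide (15 nM final), react 5 min; add donor/acceptor beads (10 ug/ml final), 10 min; read AlphaScreen. Tdp1 at 1 nM final.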
TGFb SMAD3 inh = TGF-b pathway inhibition; HepG2 CAGA-GFP TGF-b/SMAD3 reporter, GFP fluorescence, 18 h; TGF-beta stimulated, 500 pg/mL final; Potency, µM (series often up to 46.1 µM), inactives show at the highest dose activity, negative = inhibition, actives largely listed as inhibitors; AID 588855; hit rate 1.2% among 410,000; note: potency is the fitted concentration of half-maximal effect; % is set by controls: 0 for no effect and ±100 for the full control effect; nearly all actives have a fitted effect of over 65% in size
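TGF-beta reporter screen: HEPG2 CAGA-GFP, 1% FBS, 500 pg/mL TGF-beta final, 18 h; per-cell GFP summed per well; curves fitted and categorized by class.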
IL1B secr inh = inhibitors of inflammasome signaling (IL-1 beta secretion); THP-1 LPS/ATP IL-1B secretion, AlphaLISA, 16 h; active compounds read low; activity change, % at 57.5 µM; hit rate 4.7% among 360,000; AID 743279; in the data active = activity change below about -50%; inconclusive = mostly about -30% to -49%; note: % is set by controls: 0 for no effect and ±100 for the full control effect
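Secreted IL-1B measured by AlphaLISA bead assay after 16 h compound exposure of THP-1 cells; compounds (final up to 57.5 uM) added 1 h before LPS (250 ng/mL) and ATP (1.25 mM) stimulation; lower signal means less secretion.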
TDP1 cell noCPT = qHTS for Inhibitors of human tyrosyl-DNA phosphodiesterase 1 (TDP1): qHTS in cells in absence of CPT; hit rate 15% among 420,000; DT40 Tdp1-/- hTDP1 cells, no CPT, ATP luminescence, 48 h; AID 686978, 2013; Potency, µM (top dose mostly 46.2 µM), for inactives: at the highest dose activity change, negative = growth inhibition, actives largely listed as inhibitors; note: potency is the fitted concentration of half-maximal effect; % is set by controls: 0 for no effect and ±100 for the full control effect; nearly all actives have a fitted effect of over 55% in size
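No-CPT arm: Tdp1-/-;hTDP1 DT40 cells (400/well) plus compounds, incubated ≥48 hr at 37 °C. Readout CellTiter-Glo luminescence.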
DT40 TDP1 CPT = growth inhibition of DT40 Tdp1-/-;hTDP1 cells with camptothecin (screen for TDP1 inhibitors). chicken DT40 Tdp1-/-;hTDP1 cells + 20 nM CPT, ATP luminescence, 48 h. Potency, µM (doses to about 46.2 µM), for the others: top-dose activity change, negative = growth inhibition, most hits filed as inhibitors. hit rate 12% among 420,000. AID 686979; note: potency is the fitted concentration of half-maximal effect; % is set by controls: 0 for no effect and ±100 for the full control effect; nearly all actives have a fitted effect of over 55% in size
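Chicken DT40 Tdp1-/- cells complemented with human TDP1, 400 cells/well, exposed to compounds plus 20 nM camptothecin for at least 48 h at 37 C; viability read as ATP content by CellTiter-Glo luminescence.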
* = called active by the depositor; u = inconclusive; x = no result given; [ ] = remark or other dose. This is a sample that favours compounds with a hit; in the whole collection about 18% have one here. Unless noted, calls come from the whole dose curve; as a rule, active = well fitted curve in the direction sought with a large enough effect; inconclusive = small, poorly fitted or top-dose-only effect, or another doubt; inactive = no such curve, though single readings can be large; an effect the other way counts as inactive or inconclusive.

SMILES	HepG2 tox	TDP1 block	TGFb SMAD3 inh	IL1B secr inh	TDP1 cell noCPT	DT40 TDP1 CPT
Cc1c(Cl)sn(-c2ccc(Cl)cc2)c1=O	-140%	-1%	u	u	0.026µM*	0.26µM*
COc1cccc2c1O/C(=N\O)C(C(=O)Nc1cccc(Br)c1)C2 (configuration not stated)	-26%	x	u	-3	u	-19%
CS(=O)(=O)c1ncc(Cl)c(C(=O)N2CCN(c3cccc(Cl)c3)CC2)n1	3.5µM*	-2%	2.8µM*	x	0.52µM*	1µM*
CCOc1cc(N2CCOCC2)c(OCC)cc1NC(=O)COC(=O)CCOc1ccc(C(C)(C)C)cc1	-1%	11%	27%	6	u	u
COc1ccc(-c2cc(=O)c3ccccc3o2)cc1OC	x	8%[56.1 µM]	x	x	15µM*	u
C[C@@H](C(=O)NCCc1ccc(F)cc1)N1C(=O)N2CCc3c([nH]c4ccccc34)[C@@]2(C)C1=O	-32%	x	u	-9	12µM*	12µM*
CCC1CCCCN1S(=O)(=O)c1ccc(NC(=O)C2CCN(C(=O)c3ccco3)CC2)cc1 (configuration not stated)	4%	x	u	28	u	-18%
COc1ccc(CCNC(=O)c2nnn(CC(=O)Nc3ccccc3)c2N)cc1OC	-13%	-6%	-2%	225	-27%	-14%
Cc1ccc(S(=O)(=O)N2CCCc3cc(NC(=O)c4ccc(C(F)(F)F)cc4)ccc32)cc1	-29%	1%	-4%	x	21µM*	u
Cc1ccc(NC(c2nnc(-c3ccccc3)o2)c2ccccc2F)c([N+](=O)[O-])c1 (configuration not stated)	-21%	11%	-29%	x	23µM*	-23%
Nc1ccc(/C=C/c2ccc3cccnc3c2)cc1	-12%	x	-9%	x	16µM*	u
COc1ccc(OCC(=O)OCC(=O)NC2CC2)cc1	0%	1%	0%	0	22%	6%
COc1ccc(C2NC(=O)CCC2[N+](=O)[O-])c(OC)c1OC (configuration not stated)	2%	-11%	10%	3	-7%	2%
CCOc1ccc(-c2csc(/C(C#N)=C/c3ccc(Br)cc3)n2)cc1	-22%	-14%[12.3 µM]	-9%	x	-17%	-9%
Cc1cc(Br)c(S(=O)(=O)NCc2ccncc2)cc1C	-15%	2%	u	-1	7.3µM*	5.8µM*
CCN(CC)S(=O)(=O)c1ccc(C(=O)NCCc2cc3c(OC)ccc(OC)c3[nH]c2=O)cc1	6%	6%	6%	49	16µM*	u
CCCCC(C(=O)NC1CCCC1)N(C(=O)c1snc(C(N)=O)c1N)c1ccc(F)cc1 (configuration not stated)	0%	5%	5%	7	u	u
O=C(Nc1ccccc1)C1CCCN1S(=O)(=O)c1ccc(Br)cc1 (configuration not stated)	-3%	1%	0%	-16	8%	u
O=C(c1ccc2c(c1)N(Cc1cccc(Cl)c1)C(=O)c1ccccc1S2=O)N1CCC(Cc2ccccc2)CC1 (configuration not stated)	-32%	6%	-22%	x	4.6µM*	3.3µM*
S=c1[nH]nc(C2CCCCC2)n1/N=C/c1cccc(Cl)c1Cl	-41%	x	u	-61*	23µM*	u
COc1ccc(OC)c(NC(=O)N2CC3CCCN3c3ccccc32)c1 (configuration not stated)	-10%	11%	u	x	23µM*	u
CCOc1cccc2sc(N3CCN(C(=O)c4ccc5ncsc5c4)CC3)nc12	-4%	x	8%	u	u	u
CCCN1CNc2c(c(=O)[nH]c(=S)n2CCc2ccc(C)cc2C)C1	x	-1%	x	x	u	u
Cc1ccc(/C=C2\SC(=S)N(CCC(=O)N3CCCCC3)C2=O)cc1	-13%	x	-4%	-9	21µM*	u
Nc1[nH]c(=O)nc2nnsc12	7%	x	-1%	x	-28%	-2%
SMILES	HepG2 tox	TDP1 block	TGFb SMAD3 inh	IL1B secr inh	TDP1 cell noCPT	DT40 TDP1 CPT
CC(C)NC(=S)N/N=C/c1ccccc1[N+](=O)[O-]	-24%	5%	0%	19	u	5%
Cc1ccccc1CNS(=O)(=O)c1c(C(=O)N2CCCC2)c(C)n(C)c1C	1%	5%	1%	19	18%	-6%
CCOC(=O)C1=CCN(S(=O)(=O)c2ccc(Br)cc2)C1c1cccc(C)c1 (configuration not stated)	-15%	x	u	6	26µM*	u
N#CC1=C(N)Oc2cc3ccccc3cc2C1c1cccnc1 (configuration not stated)	-12%	-8%	u	-12	7.3µM*	8.2µM*
Cc1ccc(S(=O)(=O)N2CC3C(=O)C[C@@H](c4ccccc4)N(S(=O)(=O)c4ccc(CCCOCCOCCNC(=O)OC(C)(C)C)cc4)C3CC2c2ccccc2)cc1 (some centres not stated)	x	x	x	21	u	u
CCN(CC(=O)Nc1c(F)cccc1F)C(=O)c1cc(-c2cccs2)nn1-c1ccccc1	0%	0%	-13%	-13	18µM*	u
CSc1nc(N)c2c(n1)N(C)C=NS2(=O)=O	-4%	x	0%	-1	-16%	6%
COC(=O)C1CCCCN1C(=O)CCc1nnc(CCc2c[nH]c3ccccc23)o1 (configuration not stated)	4%	-4%	4%	-5	-30%	u
Cc1ccc(-n2nc(CO)c(C(=O)NCc3ccccn3)n2)cc1	-3%	2%	0%	x	-14%	-10%
CCOc1cc(/C=N/NC(=O)CCn2nc(C)cc2C)ccc1O	-1%	x	-5%	0	29%	21%
